This is part of a sample that, as a whole, favours compounds with a hit. Of some 79,000 tested, about 15% had one in any assay. Cut-off read from the data, not from the text of the source: active = growth inhibition above about 70%; inactive = the rest.
Legend:
[1] = NCI Yeast Anticancer Drug Screen. Data for the rad50 strain (AID 155);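 note: 0% = growth of vehicle-only cultures of the same strain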; conditions: S. cerevisiae rad50 strain growth inhibition, stronger effect = higher value; at 50.0 µM unless noted
Summary of the method: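 Growth of the mutant yeast was measured after compound exposure and referenced to vehicle-treated cultures.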

[2] = NCI Yeast Anticancer Drug Screen. Data for the mec2-1 strain (AID 157); conditions: S. cerevisiae mec2-1 strain, stronger effect = higher value; at 50.0 µM unless noted
Summary of the method: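 Yeast mec2-1 mutant treated with compound. Readout: growth inhibition vs vehicle controls.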

[3] = NCI Yeast Anticancer Drug Screen. Data for the sgs1 mgt1 strain (AID 161);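 note: 0% = growth of cultures given vehicle only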; conditions: S. cerevisiae sgs1 mgt1 strain, stronger effect = higher value; at 50.0 µM unless noted
Summary of the method: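 Read-out: growth inhibition vs vehicle controls. Cells: mutant yeast strain deficient in DNA damage repair.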

[4] = NCI Yeast Anticancer Drug Screen. Data for the cln2 rad14 strain (AID 165);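 note: 0% = growth equal to vehicle treated cultures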; conditions: S. cerevisiae cln2 rad14 strain, stronger effect = higher value; at 50.0 µM unless noted
Summary of the method: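 cln2 rad14 yeast strain; compound exposure; growth inhibition read vs vehicle controls.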

[5] = NCI Yeast Anticancer Drug Screen. Data for the bub3 strain (AID 167); conditions: S. cerevisiae bub3 mutant strain, stronger effect = higher value; at 50.0 µM unless noted
Summary of the method: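 Whole-cell yeast assay. The mutant strain was incubated with compounds, and growth inhibition was determined by comparison with vehicle-treated cells.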

[6] = NCI Yeast Anticancer Drug Screen. Data for the mlh1 rad18 strain (AID 175); conditions: S. cerevisiae mlh1 rad18 strain growth inhibition, stronger effect = higher value; at 50.0 µM unless noted
Summary of the method: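 Yeast w/ defined DNA-repair lesions; compound exposure; growth vs vehicle controls → % inhibition.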

Measured: growth inhibition

Nc1ncnc2c1c(-c1ccc(Cl)cc1)cn2-c1ccc(I)cc1
inactive: [1] 2.45% | [2] 2.45% | [3] -17.2% | [4] -7.4% | [5] -1.1% | [6] 7%

CCCNC(=O)Cn1c(-c2ccccc2)cc2ccccc21
inactive: [1] 13.4% | [2] 5.5% | [3] 16.7% | [4] 18.4% | [5] 27.9% | [6] -52.8%

Fc1cccc(C(Nc2nncs2)Nc2nncs2)c1F
inactive: [1] 5.5% | [2] 8.95% | [3] 29.8% | [4] -1.2% | [5] 5.15% | [6] 28.2%

O=C(N/N=C(\c1nc2ccc(Cl)cc2[nH]c1=O)C(O)c1ccccc1Cl)c1ccncc1 (stereo unspecified)
inactive: [1] 16.6% | [2] 20% | [3] 8.7% | [4] 18.7% | [5] 30.9% | [6] 37%

CCCNC(=O)Oc1ccccc1C(=O)NCO
inactive: [1] -3.5% | [2] 0.4% | [3] -9.35% | [4] -14.1% | [5] 16.8% | [6] -6.4%

Cc1ccc(S(=O)(=O)/N=S(/Cc2ccccc2)c2c(C)cccc2C)cc1 (stereo unspecified)
inactive: [1] 20.9% | [2] 2.65% | [3] 20.6% | [4] 17.6% | [5] -0.75% | [6] 3.3%

O=C(O)CCSCCC(=O)O
inactive: [1] -22.8% | [2] -2.5% | [3] -29.4% | [4] -48.4% | [5] -13.6% | [6] 22.4%

Cc1cc(C(=O)O)cc(C)c1N(C)C=O
inactive: [1] -0.8% | [2] 6.25% | [3] 3.15% | [4] 2.35% | [5] -1.05% | [6] 4.45%

O=C(Nc1ccc(F)cc1)N1CCOCC1
inactive: [1] 1.65% | [2] -25% | [3] 4.3% | [4] 9.6% | [5] 6.8% | [6] -9.4%

CCCCN(CCCC)C(=O)c1cccc(C)c1
inactive: [1] 13.7% | [2] 8.1% | [3] 4.1% | [4] -16.4% | [5] 53.2% | [6] 14.1%

C=C1OC(n2cnc3c(=N)n(O)cnc32)C2OC(C)(C)OC12 (stereo unspecified)
inactive: [1] -3.6% | [2] 4.75% | [3] 13.2% | [4] -16.4% | [5] 1.9% | [6] -16.5%

Nc1sc(=S)[nH]c1-c1ccccc1
inactive: [1] 20.1% | [2] 10.7% | [3] -24.9% | [4] -30.8% | [5] -11% | [6] 11.1%

CCOCCOC(=O)COc1ccccc1
inactive: [1] 12.8% | [2] 16.4% | [3] 17.6% | [4] 7% | [5] -7.85% | [6] 3.65%

COC(=O)c1cc(C)n(C)c(=O)c1CN
inactive: [1] -6.4% | [2] 4.85% | [3] -8.6% | [4] -22.4% | [5] -8.8% | [6] 0.8%

CC(C)N(C(=S)S)C(C)C
inactive: [1] 9.5% | [2] 4.95% | [3] 16.6% | [4] -0.65% | [5] -26.4% | [6] -19.2%

CCCCCC[N+]1([O-])CC[N+]([O-])(CCCCCC)CC1 (stereo unspecified)
inactive: [1] -6.6% | [2] -7.9% | [3] -1.55% | [4] -43.4% | [5] 0.35% | [6] 7.35%

O=S=Nc1c(Cl)cc(Cl)cc1Cl
inactive: [1] 1.1% | [2] -20.1% | [3] 1.55% | [4] -18.6% | [5] 11.7% | [6] -0.6%

COc1ccc2c(O)c(Oc3ccccc3)c(=O)oc2c1
inactive: [1] 0.5% | [2] 5% | [3] 4.25% | [4] 30.9% | [5] 15.3% | [6] 13.1%

N#CC1CC2CC1C1OC21 (stereo unspecified)
inactive: [1] -15.4% | [2] -10.3% | [3] -14.1% | [4] 9.35% | [5] -2.25% | [6] -5.9%

Nc1ncc2c(=O)[nH][nH]c(=O)c2n1
inactive: [1] 34.9% | [2] 31.6% | [3] 16.6% | [4] 12.4% | [5] 3.4% | [6] -5.5%

CCOC(=O)c1ccc(-c2ccc(Cl)cc2)[nH]1
inactive: [1] -7.3% | [2] 0% | [3] -3% | [4] 2.45% | [5] 34% | [6] 3.2%

From PubChem BioAssay (NCI)
